# Experimental data as given in PubChem BioAssay (NCI).
# This is part of a sample that, as a whole, favours compounds with a hit. Of some 79,000 tested, about 15% had one in any assay. A number with no mark means an inactive call. Activity calls are given as the source filed them. Cut-off read from the data, not from the text of the source: active = growth inhibition above about 70%; inactive = the rest.
# What was measured:
# [1] = NCI Yeast Anticancer Drug Screen. Data for the wt2 strain (AID 169);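 note: 0% = growth of vehicle-treated yeast cultures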; conditions: S. cerevisiae wt2 strain growth inhibition, active compounds read high
# Summary of the method: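 Treated yeast vs. vehicle-treated yeast: growth inhibition determined.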
# [2] = NCI Yeast Anticancer Drug Screen. Data for the mlh1 strain (AID 171);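 note: 0% = growth of vehicle-treated control cultures of the same strain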; conditions: S. cerevisiae mlh1 strain growth inhibition, active compounds read high
# Summary of the method: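 A yeast strain with a defined genetic lesion serves as the test organism. Cultures receive compound or vehicle, and growth is measured.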
# [3] = NCI Yeast Anticancer Drug Screen. Data for the sgs1 strain (AID 173);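 note: 0% = growth of vehicle-only control cultures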; conditions: S. cerevisiae sgs1 mutant, active compounds read high
# Summary of the method: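 A genetically defined yeast mutant is incubated with the test compound, and its growth is compared to that of the same strain given vehicle.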
# [4] = NCI Yeast Anticancer Drug Screen. Data for the mlh1 rad18 strain (AID 175); conditions: S. cerevisiae mlh1 rad18 strain growth inhibition, active compounds read high
# Summary of the method: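 Steps: expose repair-defective yeast to compound; measure growth; express inhibition against vehicle-treated controls.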
# [5] = NCI Yeast Anticancer Drug Screen. Data for the rad18 strain (AID 177); conditions: S. cerevisiae rad18 mutant growth inhibition, active compounds read high
# Summary of the method: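 Measured value is growth inhibition of a yeast strain bearing a DNA repair alteration, referenced to vehicle-treated cells.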
# [6] = NCI Yeast Anticancer Drug Screen. Data for the rad52 strain (AID 147);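 note: 0% = growth of vehicle-treated control cultures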; conditions: S. cerevisiae rad52 mutant growth inhibition, active compounds read high
# Summary of the method: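 Here a repair-compromised yeast strain receives each compound; its growth is then quantified and normalised to vehicle-only controls.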
# [7] = NCI Yeast Anticancer Drug Screen. Data for the wt1 strain (AID 149);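 note: 0% = growth of vehicle-treated wt1 cultures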; conditions: S. cerevisiae wt1 strain (SPY 50644) growth inhibition, active compounds read high
# Summary of the method: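 Using yeast strain wt1, compound-induced growth inhibition was determined against vehicle-treated cultures.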
# [8] = NCI Yeast Anticancer Drug Screen. Data for the rad50EPP+ strain (AID 151);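 note: 0% = growth of vehicle-treated control cultures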; conditions: S. cerevisiae rad50 mutant strain, active compounds read high
# Summary of the method: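 Read-out is yeast growth inhibition relative to vehicle; cells used were the rad50EPP+ strain.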
# [9] = NCI Yeast Anticancer Drug Screen. Data for the mgt1 strain (AID 153); conditions: S. cerevisiae mgt1 mutant growth inhibition, active compounds read high
# Summary of the method: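 Measured: inhibition of mgt1 yeast growth by compound, normalized to vehicle-treated cultures.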
# [10] = NCI Yeast Anticancer Drug Screen. Data for the rad50 strain (AID 155);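 note: 0% = growth of vehicle-only cultures of the same strain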; conditions: S. cerevisiae rad50 strain growth inhibition, active compounds read high
# Summary of the method: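 Relative growth inhibition (compound vs vehicle) was measured in yeast with a defined repair-gene alteration.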
# [11] = NCI Yeast Anticancer Drug Screen. Data for the mec2-1 strain (AID 157); conditions: S. cerevisiae mec2-1 strain, active compounds read high
# Summary of the method: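 Using mec2-1 yeast: add compound, measure growth, express inhibition versus vehicle-treated cultures.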
# [12] = NCI Yeast Anticancer Drug Screen. Data for the rad14 strain (AID 159);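 note: 0% = growth of vehicle-treated control cultures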; conditions: S. cerevisiae rad14 strain growth inhibition, active compounds read high
# Summary of the method: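 Screen for anticancer potential: a yeast strain altered in DNA damage repair is grown with compound, and reduced growth is quantified against vehicle controls.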
# [13] = NCI Yeast Anticancer Drug Screen. Data for the sgs1 mgt1 strain (AID 161);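 note: 0% = growth of cultures given vehicle only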; conditions: S. cerevisiae sgs1 mgt1 strain, active compounds read high
# Summary of the method: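 Growth of a repair-deficient yeast mutant was monitored after compound treatment and expressed as inhibition relative to vehicle-treated cultures.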
# [14] = NCI Yeast Anticancer Drug Screen. Data for the CLN2oe strain (AID 163);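 note: 0% = growth of vehicle-only control cultures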; conditions: S. cerevisiae CLN2oe strain, active compounds read high
# Summary of the method: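 Whole-cell yeast growth assay. A strain engineered for altered cell-cycle control received compound, and inhibition relative to vehicle-treated cultures was recorded.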
# [15] = NCI Yeast Anticancer Drug Screen. Data for the cln2 rad14 strain (AID 165);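 note: 0% = growth equal to vehicle treated cultures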; conditions: S. cerevisiae cln2 rad14 strain, active compounds read high
# Summary of the method: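 Yeast strain cln2 rad14, bearing defects in cell cycle control and DNA repair, serves as the test system; values reflect growth inhibition compared with vehicle.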
# [16] = NCI Yeast Anticancer Drug Screen. Data for the bub3 strain (AID 167); conditions: S. cerevisiae bub3 mutant strain, active compounds read high
# Summary of the method: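 Screening used yeast with an engineered genetic alteration affecting cell cycle control. Compound-exposed cultures were compared with vehicle cultures, and reduced growth was taken as inhibition.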
# [17] = at 5.0 µM (retest, dose inferred, filed as 0.5)
# [18] = at 50.0 µM (retest, dose inferred, filed as 5.0)
structure (smiles),measurement,setting,value
COc1ccc2cc(C(C)C(=O)N3CCOC3=O)ccc2c1 (stereo unspecified),growth inhibition,[1]; at 1.2 µM,-41%
same,growth inhibition,[1]; at 3.7 µM,-41%
same,growth inhibition,[1]; at 11.0 µM,-34%
same,growth inhibition,[1]; at 33.0 µM,-28%
same,growth inhibition,[1]; at 100.0 µM,-7%
same,growth inhibition,[2]; at 1.2 µM,21%
same,growth inhibition,[2]; at 3.7 µM,10%
same,growth inhibition,[2]; at 11.0 µM,11%
same,growth inhibition,[2]; at 33.0 µM,21%
same,growth inhibition,[2]; at 100.0 µM,64%
same,growth inhibition,[3]; at 1.2 µM,-2%
same,growth inhibition,[3]; at 3.7 µM,-12%
same,growth inhibition,[3]; at 11.0 µM,-2%
same,growth inhibition,[3]; at 33.0 µM,3%
same,growth inhibition,[3]; at 100.0 µM,27%
same,growth inhibition,[4]; [17],-28%
same,growth inhibition,[4]; [18],78% (active)
same,growth inhibition,[4]; at 50.0 µM,44.1%
same,growth inhibition,[5]; at 1.2 µM,13%
same,growth inhibition,[5]; at 3.7 µM,10%
same,growth inhibition,[5]; at 11.0 µM,9%
same,growth inhibition,[5]; at 33.0 µM,4%
same,growth inhibition,[5]; at 100.0 µM,21%
CSC(=S)N/N=C/c1ccccc1,growth inhibition,[6]; at 1.2 µM,10%
same,growth inhibition,[6]; at 3.7 µM,20%
same,growth inhibition,[6]; at 11.0 µM,53%
same,growth inhibition,[6]; at 33.0 µM,67%
same,growth inhibition,[6]; at 100.0 µM,67%
same,growth inhibition,[7]; at 1.2 µM,4%
same,growth inhibition,[7]; at 3.7 µM,11%
same,growth inhibition,[7]; at 11.0 µM,29%
same,growth inhibition,[7]; at 33.0 µM,48%
same,growth inhibition,[7]; at 100.0 µM,43%
same,growth inhibition,[8]; at 1.2 µM,-1%
same,growth inhibition,[8]; at 3.7 µM,2%
same,growth inhibition,[8]; at 11.0 µM,16%
same,growth inhibition,[8]; at 33.0 µM,60%
same,growth inhibition,[8]; at 100.0 µM,75% (active)
same,growth inhibition,[9]; at 1.2 µM,3%
same,growth inhibition,[9]; at 3.7 µM,2%
same,growth inhibition,[9]; at 11.0 µM,22%
same,growth inhibition,[9]; at 33.0 µM,27%
same,growth inhibition,[9]; at 100.0 µM,39%
same,growth inhibition,[10]; at 1.2 µM,28%
same,growth inhibition,[10]; at 3.7 µM,57%
same,growth inhibition,[10]; [17],38%
same,growth inhibition,[10]; at 11.0 µM,82% (active)
same,growth inhibition,[10]; at 33.0 µM,83% (active)
same,growth inhibition,[10]; [18],86% (active)
same,growth inhibition,[10]; at 50.0 µM,94.6% (active)
same,growth inhibition,[10]; at 100.0 µM,82% (active)
same,growth inhibition,[11]; at 1.2 µM,5%
same,growth inhibition,[11]; at 3.7 µM,13%
same,growth inhibition,[11]; [17],48%
same,growth inhibition,[11]; at 11.0 µM,10%
same,growth inhibition,[11]; at 33.0 µM,20%
same,growth inhibition,[11]; [18],76% (active)
same,growth inhibition,[11]; at 50.0 µM,75.8% (active)
same,growth inhibition,[11]; at 100.0 µM,23%
same,growth inhibition,[12]; at 1.2 µM,-1%
same,growth inhibition,[12]; at 3.7 µM,-1%
same,growth inhibition,[12]; at 11.0 µM,12%
same,growth inhibition,[12]; at 33.0 µM,22%
same,growth inhibition,[12]; at 100.0 µM,29%
same,growth inhibition,[13]; [17],26%
same,growth inhibition,[13]; [18],87% (active)
same,growth inhibition,[13]; at 50.0 µM,75.2% (active)
same,growth inhibition,[14]; at 1.2 µM,-3%
same,growth inhibition,[14]; at 3.7 µM,3%
same,growth inhibition,[14]; at 11.0 µM,14%
same,growth inhibition,[14]; at 33.0 µM,22%
same,growth inhibition,[14]; at 100.0 µM,17%
same,growth inhibition,[15]; [17],16%
same,growth inhibition,[15]; [18],21%
same,growth inhibition,[15]; at 50.0 µM,49.3%
same,growth inhibition,[16]; at 1.2 µM,32%
same,growth inhibition,[16]; at 3.7 µM,28%
same,growth inhibition,[16]; [17],46%
same,growth inhibition,[16]; at 11.0 µM,59%
same,growth inhibition,[16]; at 33.0 µM,60%
same,growth inhibition,[16]; [18],82% (active)
same,growth inhibition,[16]; at 50.0 µM,90% (active)
same,growth inhibition,[16]; at 100.0 µM,59%
same,growth inhibition,[1]; at 1.2 µM,-2%
same,growth inhibition,[1]; at 3.7 µM,2%
same,growth inhibition,[1]; at 11.0 µM,16%
same,growth inhibition,[1]; at 33.0 µM,28%
same,growth inhibition,[1]; at 100.0 µM,37%
same,growth inhibition,[2]; at 1.2 µM,1%
same,growth inhibition,[2]; at 3.7 µM,3%
same,growth inhibition,[2]; at 11.0 µM,25%
same,growth inhibition,[2]; at 33.0 µM,26%
same,growth inhibition,[2]; at 100.0 µM,37%
same,growth inhibition,[3]; at 1.2 µM,0%
same,growth inhibition,[3]; at 3.7 µM,5%
same,growth inhibition,[3]; at 11.0 µM,21%
same,growth inhibition,[3]; at 33.0 µM,44%
same,growth inhibition,[3]; at 100.0 µM,55%
same,growth inhibition,[4]; [17],48%
same,growth inhibition,[4]; [18],85% (active)
same,growth inhibition,[4]; at 50.0 µM,89.5% (active)
same,growth inhibition,[5]; at 1.2 µM,23%
same,growth inhibition,[5]; at 3.7 µM,55%
same,growth inhibition,[5]; at 11.0 µM,86% (active)
same,growth inhibition,[5]; at 33.0 µM,86% (active)
same,growth inhibition,[5]; at 100.0 µM,81% (active)
